Experimental data from publication PMC5540273 (PLoS ONE, 2017).
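Further: kd values determined as follow-up on hits from a single-replicate KINOMEscan panel screen.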

SMILES: COc1ccc(NC(=O)c2ccc(-c3cc(-c4nnc(C)o4)ccc3C)cc2)cc1 [GW595885]
- Kd (CLK3): > 10000 nM

SMILES: Cc1ccc(C)c(NC(=O)NCCNc2ccnc(Nc3ccc(F)cc3)n2)c1 [GSK1379878]
- Kd (CSK): > 10000 nM

SMILES: FC(F)(F)c1cc(Nc2nccc(-c3c(-c4ccc(Cl)cc4)nn4ncccc34)n2)ccc1Cl [GW829351]
- Kd (CSNK1D): 2200 nM

SMILES: COc1cc2c(Nc3cccc(NC(=O)c4ccccc4)c3)ncnc2cc1OCCCN1CCOCC1 [GSK223810]
- Kd (CSF1R): 420 nM

SMILES: O=C(Nc1ccccc1F)NC1CCN(c2ccnc(Nc3ccc(F)cc3)n2)C1 (centres unmarked) [GSK1379722]
- Kd (CSNK1G2): > 10000 nM

SMILES: COc1ccc(NC(=O)Nc2ccc(C)c(-c3ccc(C(=O)Nc4ccncc4)cc3)c2)cc1 [GSK1398475]
- Kd (CSF1R): 1800 nM

SMILES: O=C(NCCCN1CCCC1=O)c1cnc(NCc2cc(Cl)ccc2Cl)nc1NC1CCNCC1
- Kd (CSF1R): > 10000 nM
- Kd (CSNK1E): 230 nM

SMILES: Nc1nc(-c2cccnc2)c(-c2ccnc3ccccc23)s1 [GW684083]
- Kd (CLK3): > 10000 nM

SMILES: CSc1ccc(NC2=C(c3ccccc3Cl)C(=O)NC2=O)cc1 [SB-342411]
- Kd (CLK2): 460 nM

SMILES: Cc1ccc(NC(=O)c2cccc(C#N)c2)cc1-c1ccc(C(=O)Nc2ccncc2)cc1 [GSK1398463]
- Kd (CSF1R): 780 nM

SMILES: CCc1nc(-c2cccc(C)c2)c(-c2ccnc(NC(=O)c3ccccc3)c2)s1
- Kd (CSNK1A1): 1400 nM
- Kd (CSNK1D): 690 nM
- Kd (CSNK1E): 880 nM

SMILES: CSc1nn2c(=O)cc(N3CCOCC3)nc2n1Cc1cccc(Cl)c1Cl [GSK2347225]
- Kd (CLK3): > 10000 nM
- Kd (CSNK1E): > 10000 nM

SMILES: COC(=O)c1c(-c2ccccc2)c2cc(Cl)ccc2c(=O)n1Cc1ccc(S(C)(=O)=O)cc1
- Kd (CSNK1G1): > 10000 nM

SMILES: Nc1nccc2scc(-c3ccc4c(c3)CCN4C(=O)Cc3cc(F)ccc3F)c12 [GSK2587663]
- Kd (CLK3): > 10000 nM

SMILES: Fc1cccc(COc2ccc(Nc3ncnc4sc(-c5ccc[nH]5)cc34)cc2Cl)c1 [GW707818]
- Kd (CLK4): > 10000 nM

SMILES: Fc1ccc(-c2ncn(CCCNCc3ccccc3)c2-c2ccncc2)cc1
- Kd (CSNK1A1): 210 nM
- Kd (CSNK1D): 47 nM
- Kd (CSNK1E): 130 nM

SMILES: CC(C)N1CCC(n2cnc(-c3ccc(F)cc3)c2-c2ccnc(N)n2)CC1 [SB-223132]
- Kd (CSNK1A1): 59 nM
- Kd (CSNK1D): 39 nM
- Kd (CSNK1E): 230 nM

SMILES: CNc1nccc(-c2c(-c3ccc(F)cc3)ncn2C2CCN(C)CC2)n1 [SB-222903]
- Kd (CSNK1A1): 24 nM
- Kd (CSNK1D): 5.7 nM
- Kd (CSNK1E): 17 nM

SMILES: CN1c2ccc(-c3ccc(C(=O)NCCO)cc3)cc2-c2[nH]ncc2S1(=O)=O
- Kd (CLK2): 700 nM

SMILES: CN1CCC(n2cnc(-c3ccc(F)cc3)c2-c2ccnc(NC3CCNCC3)n2)CC1 [SB-229482]
- Kd (CSNK1A1): 160 nM
- Kd (CSNK1D): 89 nM
- Kd (CSNK1E): 210 nM

SMILES: c1ccc(-c2ccc3c(-c4ccnc(Nc5ccc6c(c5)OCCO6)n4)cnn3n2)cc1 [GW818941]
- Kd (CSK): > 10000 nM

SMILES: Cn1ccc2ncnc(Oc3ccc(NC(=O)Nc4cccnc4)c(Cl)c3)c21
- Kd (CSF1R): 290 nM

SMILES: Nc1nc(-c2ccccn2)c(-c2ccnc3ccccc23)s1 [GW548057]
- Kd (CSNK1A1): 1200 nM
- Kd (CSNK1D): 1800 nM

SMILES: COc1ccc(Nc2nccc(N3CCC(NC(=O)Nc4ccc5c(c4)OCO5)C3)n2)cc1 (centres unmarked) [GSK1379745]
- Kd (CSNK1D): > 10000 nM

SMILES: Nc1nc(-c2ccc3c(N)n[nH]c3c2)cc(N2CCC[C@@H](C(=O)Nc3ccccc3)C2)n1.O=C(O)C(F)(F)F.O=C(O)C(F)(F)F [GSK2288359]
- Kd (CSNK1G2): > 10000 nM
